Screens deposited in PubChem by National Center for Advancing Translational Sciences (NCATS).
This excerpt belongs to a sample that is enriched for hits.
Pf Dd2 growth = blocks in vitro growth of P. falciparum Dd2 | P. falciparum Dd2 growth, SYBR Green, 72 h | Potency, µM (doses to about 28.9 µM), without a hit: top-dose activity, negative = inhibition, most hits filed as inhibitors | hit rate 4.3% among 120,000 | AID 1347417; active means well fitted inhibition curve with a large enough effect;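 further: plate controls were DMSO vehicle for no effect and reference drug for full effect; nearly all actives have a fitted effect of over 65% in size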
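Readout: SYBR Green fluorescence, 485 nm excitation, 535 nm emission, after ~16 h lysis at 37C. Before that, Dd2-infected red cells (2.5% hematocrit) grew 72 h with compound, 29 uM top final concentration.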
Active calls of the source: *; i = inactive; [ ] = remark or other dose. Potency means the concentration at half of the fitted maximal effect.

SMILES | Pf Dd2 growth
CN(CC1CCOC1)S(=O)(=O)Cc1ccccc1Cl (configuration not stated) | 1.9%[5.79 µM]
Cc1nn(C)c(C)c1S(=O)(=O)N1C[C@@H](NS(C)(=O)=O)[C@H](C(C)C)C1 | 15.7%
COc1ccc(Cn2c(C(=O)O)c(CNC3CCCC3)c3ccc(OC)cc32)cc1 | -22.3%
COC1CN(c2cccc(F)c2)C12CCN(C(=O)CCC1CCCC1)CC2 (configuration not stated) | -16.1%
Cc1cc(N2CCN(C)CC2)nc2ccc(NC(=O)Nc3ccc(Cl)cc3)cc12 | 11.2µM*
CC(C)c1ccc(CN2CC(CN[S+](=O)([O-])c3ccccc3)C3(C2)CN(c2ccccc2)C3)cc1 (configuration not stated) | i
C=CCNC(=O)[C@@H]1Cc2cn(Cc3cc(C)on3)c3cccc(c23)[C@H](CC(C)C)N1 | -23.5%[44.1 µM]
CN(C(=O)c1ccc[nH]c1=O)C1CCc2nn(C)c(=O)n2CC1 (configuration not stated) | i
CCN1CCN(CCCNC(=O)CCC[C@H]2NC[C@@H]3C[C@H]2CN(Cc2ccccc2)C3)CC1 | 11.4%
COCCN1C(=O)CC[C@]2(C(=O)N(C)CCc3ccncc3)CCCC[C@@H]12 | -18.5%
COc1ccc(S(=O)(=O)c2c(O)c3ccc(C(=O)NCc4ccc(Cl)cc4)cc3[nH]c2=O)cc1 | -3.5%
CCOC(=O)c1c(C)[nH]c(C)c1S(=O)(=O)N(C)CC(=O)Nc1cccc(Cl)c1C | -7.1%
C[C@H](O)c1onc(-c2ccccc2)c1C(=O)NC1CCC1 | -5.4%[44.1 µM]
O=C1CCCN1CCCn1ccnc1-c1cc2n(n1)CCCNC2 | 4.3%
CC1CCN(Cc2ccc(C(=O)N3CCCC4(CCNC4)C3)o2)CC1 (configuration not stated) | 2.9%
O=C(c1ccccc1)N1CCC2(C1)C(=NC1CCCCC1)NC(=O)N2c1cc(F)cc(F)c1 (configuration not stated) | 9.0%
Cc1ncsc1CN1CCC2(CC1)CC(Cc1nc(-c3ccccc3)no1)CCO2 (configuration not stated) | i
COc1ccc(CNC(=O)[C@@H]2Cc3cn(CC4CC4)c4cccc(c34)[C@H](CC(C)C)N2)cc1 | i
COCCOC1CN(C2CCN(C(=O)NC(C)C)CC2)C12CCCCC2 (configuration not stated) | i
CCOC(=O)N1CCc2c(sc3c2c(=O)n(-c2ccc(CC)cc2)c(=O)n3Cc2ccc(F)cc2Cl)C1 | 10µM*
O=C(c1coc2ccccc12)N1CCN(Cc2cnc[nH]2)CC(O)C1 (configuration not stated) | -2.2%
CC1(COCC2CC2)COc2ccc(C(=O)Nc3cccnc3)cc2N1 (configuration not stated) | i
CCOC(=O)C1=C(C)N=C2SC=C(CC(=O)NC(C)CC)N2C1c1cccc([N+](=O)[O-])c1 (configuration not stated) | i
COc1ccc(S(=O)(=O)N2CCc3c(C(=O)NCc4ccccn4)cccc32)cc1 | i
COc1cccc(-c2cc(C(=O)Nc3ccc(Br)c(C)c3)[nH]n2)c1 | -25.9%
SMILES | Pf Dd2 growth
CC(C)NC(=O)O[C@@H]1CC[C@]2(C)C(CC[C@@H](O)[C@H]2CC(=O)NCc2ccco2)[C@]1(C)CO (some centres not stated) | -11.2%
Cc1ccc(-n2c(=O)c3c(cc(C)n3C)n(CC(=O)Nc3ccc4c(c3)OCO4)c2=O)cc1 | -1.6%
CN1CCOc2nc(-c3ccc(Oc4ccccc4)cc3)ncc2C1=O | 5.01µM*
Cc1nc(CCNS(=O)(=O)c2cccs2)no1 | 6.1%
Cc1ccc(Nc2c(-c3ccc(C)s3)nc3ncccn23)cc1 | -19.1%
CCN(CC)CCNC(=O)c1ccc2c(=O)n3nc(Nc4cccc(Cl)c4C)sc3nc2c1 | 5.62µM*
CCCCN(CC)CCCNC(=O)c1cc2c(=O)oc3ccc(C)cc3c2s1 | 10.2%
COC(=O)[C@@H](C)NC(=O)[C@H]1CN(C(=O)Nc2ccccc2)CCN1C(=O)NC(C)C | -1.9%[44.1 µM]
COc1cccc(CN2C(=O)C3(CCOCC3)CC2c2nnnn2C(C)(C)C)c1 (configuration not stated) | 0.7%
COc1ccc(C(=O)Nc2cc3c(cc2C(=O)c2ccccc2Cl)OCCO3)cc1 | 22.6%
O=C1C(OCC2CC2)C2(CCCCC2)N1C1CCN(Cc2ccncc2F)CC1 (configuration not stated) | i
CCOc1ccc(C(=O)N2CCC3(CC2)NC(=O)N(Cc2ccc(F)cc2)C3=O)cc1 | i
COCCNC(=O)c1ccc2c(c1)N(C)C(CC(=O)N1CCC(N)CC1)CO2 (configuration not stated) | -1.1%
COc1cccc(CN2CC(Oc3ccccc3C(=O)NCc3ccccc3)C2)c1 | 3.55µM*
COc1cccc(-c2ncc3c(n2)OCCN(Cc2ccc(F)cc2F)C3=O)c1 | -21.2%[44.1 µM]
c1ccc(OCc2cc(CC3(NCc4cccnc4)COC3)no2)cc1 | -25.2%[44.1 µM]
COCCN1C(=O)[C@@H]2C[C@@H](CN2Cc2ccc(C(F)(F)F)cc2)Oc2ccccc21 | 14.1µM*
COCCNC(=O)C1COC2(CCN(C(=O)c3ccc(F)cc3)CC2)N1C(=O)c1ccc(C)cc1 (configuration not stated) | -0.2%
Cc1ccccc1NC(=O)CN1C(=O)NC2(CCC(C(C)(C)C)CC2)C1=O (configuration not stated) | -26.2%
CCNC(=O)N1CCOc2ccc(CCC(=O)NCCOc3ccccc3OC)cc2C1 | -25.7%
O=C1C(c2ccc(F)cc2)N(Cc2ccccc2Cl)C(=O)CN1C1CCCCC1 (configuration not stated) | -14.3%
COc1ccccc1NC(=O)N1CCc2cc(OC)c(OC)cc2C1CNC(C)=O (configuration not stated) | 9.0%
Cc1ccc(-c2nc3c(c(SCC(=O)N4CCCCC4)n2)Cc2cc(C)ccc2O3)cc1 | -21.5%
CN(C)C(=O)N1CCC(C(=O)N2CC(=O)N(C3CCCCC3)CC(OCc3ccncc3)C2)CC1 (configuration not stated) | -29.8%
CC(=O)N1CCc2c(sc3c2c(=O)n(-c2ccccc2)c(=O)n3CC(=O)Nc2cccc(C)c2)C1 | -28.3%
SMILES | Pf Dd2 growth
CN1CCN(C(=O)C2(N(C)CCc3ccccc3)Cc3ccccc3C2)CC1 | 1µM*
CN1[C@@H](CCC(=O)N2CCOCC2)CNC(=O)[C@@H]2[C@H]1CCN2Cc1nc2ccccc2n1C | -14.7%
COC1C(=O)N(c2cccc(F)c2)C12CCN(C(=O)CCc1c[nH]c3ccccc13)CC2 (configuration not stated) | 7.94µM*
COc1cc2c(cc1OC)C(COc1ccc(C(C)C)cc1)N(C(=O)c1ccc(S(=O)(=O)N3CCCC3)cc1)CC2 (configuration not stated) | 12.6µM*
CC(C)CCNC[C@H]1O[C@H](Cc2cc(-c3ccc(F)cc3)on2)CC[C@@H]1O | 3.55µM*
O=C(N[C@@H]1CCOC[C@H]1OCCO)c1cccc(-c2ccco2)c1 | -2.5%
O=C(c1ccccc1)n1nc(-c2ccccc2)nc1NCc1ccc(F)cc1 | 13.0%
CCOC(=O)c1noc2ncnc(Nc3cccc(C(F)(F)F)c3)c12 | 76.5%
COc1ccc(-c2cc(C(=O)Oc3ccccc3)c3cc(C)ccc3n2)cc1 | 4.47µM*
COCC(=O)NC[C@H]1OC[C@@H](NCc2ccccc2F)[C@@H]1O | 1.1%[44.1 µM]
Cc1oc(-c2cccc(Cl)c2)nc1CN1CCC(C(=O)NCCCN2CCN(c3ccccc3F)CC2)CC1 | -28.8%
Cc1cccc(Nc2c3c(nc4nncn24)CCC3)c1 | 43.7%
O=C(c1cnn2ccccc12)N1CCC(Cc2cccc(CO)c2)C1 (configuration not stated) | -25.8%
COC(=O)C1=C(C)N=C2SC=C(CC(=O)Nc3ccc(F)cc3)N2C1c1ccc(OC)cc1OC (configuration not stated) | -2.3%
